“And” between values parts separate entries of the source, which are not always exact repeats. Equal values may be shown once. Results filed as inconclusive are left out. Where a call stands in place of a potency, no number is given. The source made the active and inactive calls. Unless noted, calls follow the shape of the dose curve; as a rule, active = well fitted curve in the direction sought with a large enough effect; inconclusive = small, poorly fitted or top-dose-only effect, or another doubt; inactive = no such curve, though single readings can be large; an effect the other way counts as inactive or inconclusive.
Legend:
[1] = Cell Viability - Renal Proximal Tubule (AID 545); also: nearly all actives have a fitted effect of over 40% in size
Outline: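 In this qHTS format, normal rat kidney-derived proximal tubule cells in complete culture medium receive compound titrations, then sit 40 hours at 37 °C before luciferase-based ATP quantitation; potency is reported as AC50 from concentration-response curves.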

[2] = Cellular Toxicity (caspase-3) HepG2 (AID 654);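 also: cells exposed to compound for 16 hours before reading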
Outline: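 Caspase 3/7 activation in HepG2 is measured as rising luminescence after a 16 hr treatment at 37 °C. Values are scaled between DMSO basal and 100 uM tamoxifen, and AC50 is fitted with the Hill equation.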

[3] = Cellular Toxicity (caspase-3) SK-N-SH (AID 661);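 also: cells exposed to compound for 16 hours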; also: potency is read from the fitted curve at half-maximal effect
Outline: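 Cells were seeded and incubated 5 hr at 37 °C, dosed with compound over a concentration range for 16 hr, then given Caspase-Glo 3/7 reagent for 1 hr at room temperature before luminescence reading.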

[4] = target: Cytochrome P450 3A4 (Homo sapiens) (UniProt P08684); assay: qHTS Assay for Inhibitors and Substrates of Cytochrome P450 3A4 (AID 884); also: nearly all actives have a fitted effect of over 50% in size; also: potency is read from the fitted curve at half-maximal effect
Sequence of Cytochrome P450 3A4 (Homo sapiens) (P08684 whole entry, looked up): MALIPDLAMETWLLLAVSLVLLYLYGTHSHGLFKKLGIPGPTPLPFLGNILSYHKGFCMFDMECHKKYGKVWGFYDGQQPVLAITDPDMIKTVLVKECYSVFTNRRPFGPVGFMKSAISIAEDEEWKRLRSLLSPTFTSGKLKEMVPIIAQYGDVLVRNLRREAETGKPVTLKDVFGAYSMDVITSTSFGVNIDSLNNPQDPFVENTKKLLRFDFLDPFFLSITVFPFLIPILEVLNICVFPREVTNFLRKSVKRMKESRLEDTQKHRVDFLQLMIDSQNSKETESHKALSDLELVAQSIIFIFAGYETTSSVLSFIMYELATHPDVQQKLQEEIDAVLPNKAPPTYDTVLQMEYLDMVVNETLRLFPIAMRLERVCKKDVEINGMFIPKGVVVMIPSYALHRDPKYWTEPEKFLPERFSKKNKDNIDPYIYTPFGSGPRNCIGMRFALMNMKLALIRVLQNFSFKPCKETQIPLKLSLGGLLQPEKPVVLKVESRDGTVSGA
Outline: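 Luminescent readout of luciferin produced by CYP3A4 (20 nM) dealkylation of Luciferin-PPXE, 25 uM (its KM). NADPH-driven reaction ran 60 min at RT after 10 min compound preincubation; data scaled to 57 uM ketoconazole as 100% inhibition.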

[5] = Cell Viability - LYMP2-004 (AID 966);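 also: cells exposed to compound for 24 h; nearly all actives have a fitted effect of over 65% in size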; also: potency is read from the fitted curve at half-maximal effect
Outline: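 qHTS cytotoxicity: human lymphoblastoid line, 24 hr compound treatment, 37 C, complete medium. Viability read as cellular ATP via luciferase luminescence; tetraoctylammonium bromide served as positive control.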

[6] = Cell Viability - LYMP2-015 (AID 971);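 also: cells exposed to compound for 24 h; nearly all actives have a fitted effect of over 55% in size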; also: potency is read from the fitted curve at half-maximal effect
Outline: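 Cells are seeded at 2500 per well and incubated 5 hr at 37 C. Compounds are added across a concentration series for 24 hr at 37 C. CellTiter-Glo is added, and luminescence is read after 30 min at room temperature.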

[7] = Cell Viability - LYMP2-010 (AID 981);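 also: cells exposed to compound for 24 hours at 37 °C; nearly all actives have a fitted effect of over 55% in size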; also: potency is read from the fitted curve at half-maximal effect
Outline: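 Steps: seed 2500 LYMP2-010 cells per well; incubate 5 hr at 37 C; add compound; incubate 24 hr at 37 C; add CellTiter-Glo, wait 30 min at room temperature; read luminescence. Concentration-response fitted to Hill equation for AC50.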

[8] = Cell Viability - LYMP2-012 (AID 982);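 also: cellular ATP by luciferase luminescence where a drop means cytotoxicity; cells exposed to compound for one day before reading; nearly all actives have a fitted effect of over 55% in size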; also: potency is read from the fitted curve at half-maximal effect
[9] = Cell Viability - LYMP2-018 (AID 985);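 also: compound exposure lasted 24 hr at 37 °C; nearly all actives have a fitted effect of over 50% in size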; also: potency is read from the fitted curve at half-maximal effect
Outline: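 Seed 2500 lymphoblastoid cells per well, incubate 5 hr at 37 C, add compound and incubate 24 hr at 37 C, add CellTiter-Glo, wait 30 min at room temperature, then read luminescence.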

[10] = Cell Viability - LYMP2-020 (AID 986);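 also: cells exposed to compound for 24 h at 37 °C; nearly all actives have a fitted effect of over 55% in size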; also: potency is read from the fitted curve at half-maximal effect
Outline: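 Seed 2500 cells per well and incubate 5 hr at 37 C. Add compounds at a concentration series and incubate 24 hr at 37 C. Add CellTiter-Glo, wait 30 min at RT, read luminescence, and fit a Hill curve for AC50.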

[11] = qHTS assay for small molecule agonists of retinoid X receptor alpha signaling (AID 588544; calls by dose curve); details: HEK293T RXRa-UAS-bla, beta-lactamase reporter, 18 h; 530 nm emission
[12] = target: Retinoic acid receptor RXR-alpha (Homo sapiens) (UniProt P19793); assay: as above
Sequence of Retinoic acid receptor RXR-alpha (Homo sapiens) (P19793 whole entry, looked up): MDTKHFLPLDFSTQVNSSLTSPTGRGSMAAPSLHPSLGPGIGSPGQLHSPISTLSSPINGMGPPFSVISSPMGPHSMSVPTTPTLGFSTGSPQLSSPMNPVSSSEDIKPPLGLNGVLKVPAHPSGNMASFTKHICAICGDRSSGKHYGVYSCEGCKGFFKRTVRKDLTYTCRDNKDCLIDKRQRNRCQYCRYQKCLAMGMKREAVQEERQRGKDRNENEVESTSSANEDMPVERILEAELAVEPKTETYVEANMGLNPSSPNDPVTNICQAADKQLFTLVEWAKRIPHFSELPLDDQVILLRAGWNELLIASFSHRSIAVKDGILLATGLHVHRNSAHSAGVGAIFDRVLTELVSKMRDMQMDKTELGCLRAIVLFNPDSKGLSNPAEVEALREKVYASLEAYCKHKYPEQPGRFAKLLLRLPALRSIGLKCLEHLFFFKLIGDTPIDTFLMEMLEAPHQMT

[13] = qHTS assay for small molecule antagonists of retinoid X receptor alpha signaling (AID 588546; active = well fitted inhibition curve with a large enough effect in the signal ratio, with a control signal flat, not every such curve was filed as active; the % refers to the signal ratio;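 also: cells stimulated with 9-cis-retinoic acid as agonist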); details: HEK293T RXRa-UAS-bla, beta-lactamase ratio, antagonist mode; measured here: W530 green channel, cytotoxicity proxy
Outline: (§1)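 Beta-lactamase reporter inhibition, read as CCF4 fluorescence ratio (ex 405, em 460/530 nm) after 2 h at RT. HEK293T UAS-bla cells, 2500/well, were stimulated with 9-cis-RA at 500 or 100 nM final alongside test compound for 18 h at 37 C.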

[14] = target: Retinoic acid receptor RXR-alpha (Homo sapiens) (UniProt P19793); assay: as above; details: HEK293T RXRa-UAS-bla, beta-lactamase ratio, antagonist mode
Outline: as §1

[15] = target: Voltage-gated inwardly rectifying potassium channel KCNH2 (Homo sapiens) (UniProt Q12809); assay: qHTS Assay for Small Molecule Inhibitors of the Human hERG Channel Activity (AID 588834);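 also: top concentration of the series differs between compounds; lower thallium flux fluorescence means stronger hERG block; nearly all actives have a fitted effect of over 50% in size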
Sequence of Voltage-gated inwardly rectifying potassium channel KCNH2 (Homo sapiens) (Q12809 whole entry, looked up): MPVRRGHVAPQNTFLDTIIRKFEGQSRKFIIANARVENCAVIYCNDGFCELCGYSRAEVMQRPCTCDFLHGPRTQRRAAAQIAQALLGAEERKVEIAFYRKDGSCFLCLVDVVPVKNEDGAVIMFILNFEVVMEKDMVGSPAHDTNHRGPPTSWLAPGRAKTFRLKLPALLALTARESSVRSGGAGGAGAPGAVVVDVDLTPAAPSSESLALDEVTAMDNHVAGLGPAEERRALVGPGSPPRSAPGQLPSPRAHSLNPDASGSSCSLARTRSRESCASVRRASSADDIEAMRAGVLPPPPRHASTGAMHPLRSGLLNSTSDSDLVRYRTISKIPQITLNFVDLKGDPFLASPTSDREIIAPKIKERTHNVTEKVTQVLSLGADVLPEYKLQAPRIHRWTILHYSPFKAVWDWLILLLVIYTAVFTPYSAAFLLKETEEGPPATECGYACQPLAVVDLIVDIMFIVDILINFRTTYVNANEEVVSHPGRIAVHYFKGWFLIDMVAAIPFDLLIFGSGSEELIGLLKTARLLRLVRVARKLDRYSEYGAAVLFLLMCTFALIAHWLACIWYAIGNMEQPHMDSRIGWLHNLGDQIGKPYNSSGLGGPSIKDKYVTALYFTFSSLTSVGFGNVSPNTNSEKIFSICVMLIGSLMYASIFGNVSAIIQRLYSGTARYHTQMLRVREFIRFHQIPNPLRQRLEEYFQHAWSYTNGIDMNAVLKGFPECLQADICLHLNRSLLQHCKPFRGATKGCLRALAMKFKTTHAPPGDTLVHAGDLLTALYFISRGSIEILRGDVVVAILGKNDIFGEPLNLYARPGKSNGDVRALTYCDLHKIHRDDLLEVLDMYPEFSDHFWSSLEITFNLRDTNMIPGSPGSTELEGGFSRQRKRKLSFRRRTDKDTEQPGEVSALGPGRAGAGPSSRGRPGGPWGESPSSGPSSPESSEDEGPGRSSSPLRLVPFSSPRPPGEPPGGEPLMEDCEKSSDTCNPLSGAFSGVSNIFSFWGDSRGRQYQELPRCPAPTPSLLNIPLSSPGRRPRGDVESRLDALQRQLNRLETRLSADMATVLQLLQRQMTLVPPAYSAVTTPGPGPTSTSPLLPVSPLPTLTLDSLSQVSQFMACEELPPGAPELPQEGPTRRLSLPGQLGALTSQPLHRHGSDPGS
Outline: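 Homogeneous FluxOR thallium flux assay using hERG-expressing U2OS cells (BacMam). Compound treatment about 10 minutes preceded stimulation; reduced fluorescence taken as channel block.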

[16] = qHTS assay for environmental chemicals that activate the Aryl hydrocarbon Receptor (AhR) signaling pathway (AID 651777); details: 1A2-DRE human hepatoma cells, luciferase, 24 h; activation: stronger effect = higher value; also: nearly all actives have a fitted effect of over 15% in size; also: potency is read from the fitted curve at half-maximal effect
Outline: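 Following a 24 hr incubation with test chemicals at 37 C and 5% CO2, 1A2-DRE human hepatoma cells received One-Glo reagent; after 30 min at room temperature, luciferase output reflected CYP1A2 induction via AhR.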

[17] = target: Nuclear receptor ROR-gamma (Homo sapiens) (UniProt P51449); assay: qHTS assay for small molecule antagonists of the retinoid-related orphan receptor gamma (ROR-gamma) signaling pathway (AID 651802); also: nearly all actives have a fitted effect of over 60% in size; also: potency is read from the fitted curve at half-maximal effect
Sequence of Nuclear receptor ROR-gamma (Homo sapiens) (P51449 whole entry, looked up): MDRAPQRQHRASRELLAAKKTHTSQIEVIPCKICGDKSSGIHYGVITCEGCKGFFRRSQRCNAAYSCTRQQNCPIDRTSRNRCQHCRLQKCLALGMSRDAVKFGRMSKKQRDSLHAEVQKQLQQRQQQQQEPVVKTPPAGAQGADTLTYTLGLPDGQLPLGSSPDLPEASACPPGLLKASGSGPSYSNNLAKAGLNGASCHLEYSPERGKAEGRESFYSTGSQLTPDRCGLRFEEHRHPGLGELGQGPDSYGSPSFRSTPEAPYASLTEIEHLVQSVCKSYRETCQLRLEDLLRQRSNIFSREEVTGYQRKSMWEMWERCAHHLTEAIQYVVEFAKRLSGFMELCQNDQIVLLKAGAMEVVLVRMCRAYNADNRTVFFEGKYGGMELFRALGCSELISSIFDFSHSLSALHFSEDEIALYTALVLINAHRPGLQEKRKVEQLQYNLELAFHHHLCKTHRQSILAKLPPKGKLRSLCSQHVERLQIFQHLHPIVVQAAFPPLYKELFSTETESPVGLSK
Outline: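 Steps: cells dispensed; compound or DMSO transferred by pin tool; doxycycline added to induce the ROR response element-driven luciferase; plates held 16hr at 37C; ONE-Glo added and luminescence measured.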

[18] = qHTS assay for cell viability of the p53RE-bla HCT-116 cell line (AID 743292); also: nearly all actives have a fitted effect of over 55% in size; also: potency is read from the fitted curve at half-maximal effect
Outline: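 After plating at 4,000 cells per well and a 5 h rest at 37 C, HCT-116 cells carrying p53RE-bla received test chemicals in DMSO. Sixteen hours later at 37 C, CellTiter-Glo was added and luminescence recorded following 30 min at room temperature.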

[19] = Cell Viability - SK-N-SH (AID 435; calls by dose curve;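 also: potency is read from the fitted curve at half-maximal effect; compound exposure lasted 40 h at 37 °C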); details: SK-N-SH neuroblastoma cell viability qHTS
Outline: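 Human neuroblastoma line, 40 h exposure at 37 °C, ATP quantified via luciferase luminescence; DMSO and 100 uM tamoxifen define 0 and 100% inhibition for AC50 fitting.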

[20] = target: Thyroid hormone receptor beta (Homo sapiens) (UniProt P10828); assay: qHTS assay for small molecule agonists of thyroid hormone receptor beta signaling (AID 588545; calls by dose curve; also: potency is read from the fitted curve at half-maximal effect)
Sequence of Thyroid hormone receptor beta (Homo sapiens) (P10828 whole entry, looked up): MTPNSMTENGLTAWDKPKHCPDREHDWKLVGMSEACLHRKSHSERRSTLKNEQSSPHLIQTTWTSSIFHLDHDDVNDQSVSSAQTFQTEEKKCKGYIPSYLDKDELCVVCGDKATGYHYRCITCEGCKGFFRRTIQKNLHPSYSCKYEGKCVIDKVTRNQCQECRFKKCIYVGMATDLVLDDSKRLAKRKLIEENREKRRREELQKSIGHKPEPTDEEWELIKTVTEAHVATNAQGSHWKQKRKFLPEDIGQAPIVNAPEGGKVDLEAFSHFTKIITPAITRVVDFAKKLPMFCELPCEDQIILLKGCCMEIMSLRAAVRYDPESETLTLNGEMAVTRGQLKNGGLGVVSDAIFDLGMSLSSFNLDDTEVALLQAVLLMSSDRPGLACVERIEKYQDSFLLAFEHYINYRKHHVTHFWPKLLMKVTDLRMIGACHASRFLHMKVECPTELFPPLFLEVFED
Outline: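 Efficacy and EC50 values derive from Hill fits of qHTS titration data, normalized to 10 nM T3 and DMSO-only wells. HEK 293 reporter cells were stimulated for 18 hrs at 37 C, with beta-lactamase activity measured by CCF4 fluorescence.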

Question: What does the source list for `O=[N+]([O-])c1ccc(O)c([N+](=O)[O-])c1`?
Answer: outcome [1]: inactive; outcome [2]: inactive; Potency [3]: inactive; Potency [4]: inactive; Potency [5]: inactive; Potency [6]: inactive; Potency [7]: inactive; Potency [8]: inactive; Potency [9]: inactive; Potency [10]: inactive; max response [11]: -6.65%; outcome [12]: inactive; max response [13]: -0.361%; max response [14]: 9.93% (inactive); Potency [15]: inactive; activation [16]: 0.436% (inactive); Potency [17]: 6.68 µM (active)

Question: Which results are given for `Oc1cc(Cl)c(Cl)c(Cl)c1`?
Answer: outcome [2]: inactive; Potency [3]: inactive; Potency [6]: inactive; Potency [9]: inactive; Potency [15]: inactive; activation [16]: 1.76% (inactive); Potency [17]: 13.3 µM (active); Potency [18]: inactive

Question: With `CN(C)c1ccc(N=Nc2ccccc2)cc1` as the compound, how does the Potency [19] read?
Answer: > 92 µM (inactive)

Question: What about the outcome [2] of the same compound?
Answer: inactive

Question: And the Potency [3]?
Answer: inactive

Question: What about the Potency [4] of the same compound?
Answer: inactive

Question: What about the Potency [5] of the same compound?
Answer: inactive

Question: And the Potency [7]?
Answer: inactive

Question: What about the Potency [8] of the same compound?
Answer: inactive

Question: What about the Potency [9] of the same compound?
Answer: inactive

Question: And the Potency [10]?
Answer: inactive

Question: And the max response [11]?
Answer: -0.567%

Question: And the outcome [12]?
Answer: inactive

Question: And the Potency [20]?
Answer: inactive

Question: And the max response [13]?
Answer: -11.2%

Question: And the max response [14]?
Answer: -20.4% (inactive)

Question: What about the Potency [15] of the same compound?
Answer: inactive

Question: And the Potency [16]?
Answer: 44.7 µM (active)

Question: And the Potency [18]?
Answer: inactive

Question: With `[C-]1=CC=CC1.[C-]1=CC=CC1.[Cl-].[Cl-].[Ti+4]` as the compound, how does the outcome [1] read?
Answer: inactive

Question: And the outcome [2]?
Answer: inactive

Question: What about the Potency [3] of the same compound?
Answer: inactive

Question: What about the Potency [4] of the same compound?
Answer: inactive

Question: What about the Potency [20] of the same compound?
Answer: inactive

Question: And the Potency [15]?
Answer: inactive

Question: What about the activation [16] of the same compound?
Answer: 0.145% (inactive)

Question: And the Potency [18]?
Answer: inactive

Question: What does the source list for `BrCC(Br)(Br)Br`?
Answer: Potency [19]: > 92 µM (inactive); outcome [1]: inactive; Potency [3]: 25.1 µM (active); Potency [4]: inactive; Potency [5]: inactive; Potency [6]: 15.8 µM (active); Potency [7]: 12.6 µM (active); Potency [8]: 12.6 µM (active); Potency [10]: 15.8 µM (active); max response [11]: 19.6%; outcome [12]: inactive; max response [13]: 2.45%; max response [14]: 23.1% (inactive); Potency [15]: inactive; activation [16]: 1.69% (inactive); Potency [18]: inactive

Question: For `Clc1ccc(C(c2ccccc2Cl)C(Cl)(Cl)Cl)cc1` (stereo not drawn), which outcome [1] is on record?
Answer: inactive

Question: What about the outcome [2] of the same compound?
Answer: inactive

Question: And the Potency [3]?
Answer: inactive

Question: What about the Potency [4] of the same compound?
Answer: inactive

Question: What about the Potency [5] of the same compound?
Answer: inactive

Question: And the Potency [6]?
Answer: inactive

Question: What about the Potency [9] of the same compound?
Answer: inactive

Question: What about the Potency [10] of the same compound?
Answer: inactive

Question: What about the Potency [20] of the same compound?
Answer: inactive

Question: What about the max response [13] of the same compound?
Answer: 5.48%

Question: What about the max response [14] of the same compound?
Answer: -26% (inactive)

Question: What about the activation [16] of the same compound?
Answer: -0.21% (inactive) and -0.331% (inactive)

Question: What about the Potency [18] of the same compound?
Answer: 50.1 µM (active)

Question: Which outcome [2] does the source give for `Oc1cc(Cl)c(Cl)c(Cl)c1Cl` here?
Answer: inactive

Question: What about the Potency [3] of the same compound?
Answer: inactive

Question: And the Potency [5]?
Answer: inactive

Question: And the Potency [6]?
Answer: inactive

Question: And the Potency [7]?
Answer: inactive

Question: What about the Potency [9] of the same compound?
Answer: inactive

Question: And the Potency [20]?
Answer: inactive

Question: And the Potency [15]?
Answer: inactive

Question: And the activation [16]?
Answer: 4.37% (inactive)

Question: What about the Potency [17] of the same compound?
Answer: 23.7 µM (active)

Question: And the Potency [18]?
Answer: inactive

Question: Which results are given for `O=[N+]([O-])c1cccc(CCl)c1`?
Answer: Potency [19]: > 92 µM (inactive); outcome [1]: inactive; outcome [2]: inactive; Potency [3]: inactive; Potency [4]: inactive; Potency [5]: inactive; Potency [8]: inactive; max response [11]: 10.9%; outcome [12]: inactive; Potency [20]: inactive; max response [13]: 8.94%; max response [14]: -0.788% (inactive); Potency [15]: inactive; Potency [17]: 33.5 µM (active); Potency [18]: inactive

Question: For `N#C/C=C/C#N`, which Potency [19] is on record?
Answer: 24.4 µM (active)

Question: And the outcome [1]?
Answer: inactive

Question: And the outcome [2]?
Answer: inactive

Question: What about the Potency [3] of the same compound?
Answer: inactive

Question: What about the Potency [4] of the same compound?
Answer: inactive

Question: And the Potency [5]?
Answer: 15.8 µM (active)

Question: What about the Potency [6] of the same compound?
Answer: 50.1 µM (active)

Question: What about the Potency [7] of the same compound?
Answer: 31.6 µM (active)

Question: And the Potency [8]?
Answer: 20 µM (active)

Question: And the Potency [9]?
Answer: 31.6 µM (active)

Question: What about the Potency [10] of the same compound?
Answer: 31.6 µM (active)

Question: What about the Potency [15] of the same compound?
Answer: inactive

Question: And the activation [16]?
Answer: 5.04% (inactive)

Question: And the Potency [17]?
Answer: 23.7 µM (active)

Question: And the Potency [18]?
Answer: inactive

Question: With `Nc1ccc(-c2ccc(N)c(Cl)c2)cc1Cl` as the compound, how does the Potency [19] read?
Answer: 3.05 µM (active)

Question: What about the Potency [3] of the same compound?
Answer: inactive

Question: What about the Potency [4] of the same compound?
Answer: 15.8 µM (active)

Question: And the Potency [5]?
Answer: inactive

Question: What about the Potency [6] of the same compound?
Answer: inactive

Question: What about the Potency [7] of the same compound?
Answer: inactive

Question: What about the Potency [8] of the same compound?
Answer: inactive

Question: And the Potency [9]?
Answer: inactive

Question: And the Potency [10]?
Answer: inactive

Question: And the Potency [20]?
Answer: inactive

Question: What about the max response [13] of the same compound?
Answer: -2.3% and -7.33%

Question: And the max response [14]?
Answer: -19% (inactive) and -20.8% (inactive)

Question: What about the Potency [15] of the same compound?
Answer: inactive

Question: What about the Potency [16] of the same compound?
Answer: 44.7 µM (active)

Question: What about the Potency [18] of the same compound?
Answer: inactive

Question: Which Potency [20] does the source give for `c1ccc2c(c1)ccc1cc3c(ccc4ccccc43)cc12` here?
Answer: 39.8 µM (active)

Question: And the Potency [16]?
Answer: 2.82 µM (active)

Question: And the Potency [17]?
Answer: inactive
